HEK cytotox – HEK 293 cell cytotoxicity | HEK 293 viability, ATP luminescence (CellTiter-Glo), 48-72 h | Potency, µM (highest dose often 115 µM), inactives show top-dose activity change, negative = cytotoxicity, hits mostly inhibitors | actives 6.6% (n = 94,000) | AID 1345083; further: nearly all actives have a fitted effect of over 60% in size
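HEK 293 seeded at 250 cells/well receive compound via pintool. After 48 or 72 hr at 37 degree Celsius, 5% CO2 and 95% humidity, CellTiter-Glo is dispensed and luminescence read following 10 min at room temperature.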
3T3 cytotox – kills NIH 3T3 cells. actives 4.3% (n = 94,000). NIH 3T3 viability, CellTiter-Glo ATP luminescence, 48-72 h. Potency, µM (highest dose often 96.7 µM), without a hit: top-dose activity change, negative = cytotoxicity, usual class: inhibitors; further: nearly all actives have a fitted effect of over 55% in size
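First NIH 3T3 cells are plated at 400 cells/well; next compound is pinned in; then plates incubate 48 or 72 hr at 37 °C; finally CellTiter-Glo is added and luminescence read after 10 min.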
hNpr1 antagonist – antagonists of human natriuretic peptide receptor Npr1 | P16066 | HEK293 hNpr1 GloSensor cGMP, ANP-stimulated luminescence | Potency, µM (highest dose often 46.3 µM), inactives show at the top dose activity change, negative = inhibition, most hits filed as inhibitors | actives 1.6% (n = 76,000); calls by dose curve; further: nearly all actives have a fitted effect of over 60% in size
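HEK293 cells stably expressing human Npr1 and cGMP GloSensor pGS-40F, loaded 2 h with 2% GloSensor reagent, given compound 30 min at room temperature. Luminescence read before and 20 min after 0.1 nM hNppA.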
Luciferase inh – blocks purified firefly luciferase enzyme activity; AID 1347043; purified P. pyralis luciferase, luminescence, biochemical; actives 2.5% (n = 76,000); Potency, µM (series often up to 115 µM), actives largely listed as inhibitors; further: nearly all actives have a fitted effect of over 65% in size
Target sequence (P08659 whole entry, looked up): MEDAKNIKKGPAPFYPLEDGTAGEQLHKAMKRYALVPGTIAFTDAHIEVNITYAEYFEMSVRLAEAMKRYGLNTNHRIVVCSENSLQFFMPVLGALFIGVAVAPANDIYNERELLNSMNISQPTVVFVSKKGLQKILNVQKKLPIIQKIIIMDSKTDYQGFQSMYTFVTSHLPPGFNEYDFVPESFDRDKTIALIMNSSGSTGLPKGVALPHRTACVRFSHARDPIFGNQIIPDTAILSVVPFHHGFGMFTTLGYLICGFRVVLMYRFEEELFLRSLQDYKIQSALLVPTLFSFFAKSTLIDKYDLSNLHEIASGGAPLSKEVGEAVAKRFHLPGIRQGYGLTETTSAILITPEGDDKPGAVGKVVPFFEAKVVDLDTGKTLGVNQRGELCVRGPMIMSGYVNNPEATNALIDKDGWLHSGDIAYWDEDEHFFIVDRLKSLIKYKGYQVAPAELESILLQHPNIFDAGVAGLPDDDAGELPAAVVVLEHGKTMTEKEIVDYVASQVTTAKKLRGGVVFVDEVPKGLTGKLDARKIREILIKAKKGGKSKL
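Luminescence read by CCD imager after adding enzyme (10nM final) to wells holding compound, titrated in qHTS. Substrates 10uM each D-luciferin and ATP; buffer 50mM Tris acetate pH 7.5, 10mM Mg acetate, Tween-20, BSA.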
Starred values were filed as active, the others as inactive; i = inactive; ? = inconclusive; / = no result given; ! = not confirmed by another sample; [ ] = another dose, or the depositor's remark. An excerpt weighted towards active compounds, which were near 11% of everything screened. Unless noted, the call rests on the fitted dose curve; in most records, active means well fitted curve in the direction sought with a large enough effect; inconclusive means small, poorly fitted or top-dose-only effect, or another doubt; inactive means no such curve, though single readings can be large; an effect the other way counts as inactive or inconclusive. On the % scale 0 is the no-effect control and ±100 the full control effect; potency means the concentration at half of the fitted maximal effect.

SMILES | HEK cytotox | 3T3 cytotox | hNpr1 antagonist | Luciferase inh
CN1CCC(C(=O)N2Cc3ccccc3CC3(CCCCN3CC3CCNC3)C2)CC1 (stereo not given) | -0.8% | -3.9% | / | /
Cc1nc2cccnc2n1CC1CCCN(S(=O)(=O)c2cccc(Cl)c2)C1 (stereo not given) | ? | ? | ? | i
CNC(=O)[C@@H]1C[C@@H](O)CN1C1CCN(C(=O)CC2CCCC2)CC1 | 3.9% | 0.0% | 6.1% | i
COc1cccc(-c2cc3c(=O)n(CCNC(=O)Cc4ccsc4)ccn3n2)c1 | ? | -24.7% | -2.7% | 28.2µM*
C[S+](=O)([O-])c1cccc(-c2nnc3ccc(C(=O)NCC(F)F)cn23)c1 | 1.3% | -14.0% | / | /
CC1=C[C@@H](CN2CCC(C(N)=O)CC2)[C@H](C(C)C)C[C@H]1Cc1nnc(-c2ccc(C)cc2)o1 | 35.5µM* | 31.6µM* | 8.7% | i
COc1cccc(CN2CCNc3cc(-c4ccccc4)ncc3C2)c1 | ? | ? | -1.1%[70.6 µM] | 39.8µM*
Cc1ccccc1Nc1cnc2ccc(-c3cccc(CO)c3)nn12 | 79.4µM* | ? | -2.6%[70.6 µM] | i
O=c1cc(N2CCOCC2)oc2c(Nc3ccccc3)nccc12 | -13.8%[172 µM] | 39.8µM* | 2.2%[70.6 µM] | i
CC(C)Cn1c(=O)c(C(=O)N2CCN(C(=O)c3ccc(F)cc3)CC2)nc2cccnc21 | -8.8% | -21.5% | / | /
COc1ccccc1-n1c(=O)c(C(=O)N2CCN(C(=O)Nc3ccccc3)CC2)nc2cccnc21 | -2.1% | 0.4% | / | /
O=C(NC1CCN(c2ccnc3ccnn23)CC1)c1ccc(Cl)nc1 | ? | -23.7% | / | /
O=C1N(CCc2ccccc2)c2ccccc2C12CCN(CC1CC1)C2 (stereo not given) | 39.8µM*! | ? | -10.9% | i
Cc1ccc(C2Cn3nnc(C(=O)N4CCN(C(=O)c5ccc(N(C)C)cc5)CC4)c3CO2)cc1 (stereo not given) | -14.5% | 4.0% | -12.4% | i
O=C(NC1CC1)c1ccccc1OCC1CCCN(Cc2cccc3[nH]ccc23)C1 (stereo not given) | 35.5µM* | -23.6% | -9.9% | i
O=C(Cc1ccc(F)cc1)N1CCC(C(=O)N2CCC(c3nc4ccncc4[nH]3)C2)CC1 (stereo not given) | -28.8% | -19.4% | / | /
O=C(Nc1ccc(Oc2ccccc2)cc1)N[C@H]1CO[C@H]2[C@@H]1OC[C@H]2OC(=O)Nc1cccc2ccccc12 | 17.8µM* | ? | ? | i
COc1cccc(CN2CCc3nc(C(=O)Nc4cccnc4)oc3CC2)c1 | ? | ? | ? | 22.4µM*
Cc1ccc(NC(=O)c2cc(-c3ccc[nH]3)n[nH]2)cc1 | -7.9% | -14.0% | -0.5% | 3.98µM*
O=C(O)c1ccc(CN2CC[C@@H](c3ccc4ccccc4c3)[C@H](O)C2)cc1 | 0.0% | i | -0.2% | i
O=C(NC1CCOCC1)C1CCCCN1Cc1ccc(-c2cccs2)cc1 (stereo not given) | 44.7µM* | ? | / | /
CCc1ccc(C(=O)Nc2ccc(-c3nnc4n3CCCC4)cc2)cc1 | 3.2% | -3.6% | -2.4% | ?
Cn1nc(C(=O)N2CCC3(CC2)N=C(c2ccccc2)NO3)c2ccccc21 | ? | -3.4% | -3.6% | 35.5µM*
CC(C)Cn1c(=O)c(C(=O)N2CCOCC2)nc2cccnc21 | 1.9%[172 µM] | -9.6%[138 µM] | / | /
O=C(NCC1CC1)c1cc(-c2cccc(C(F)(F)F)c2)c2cccn2n1 | 28.2µM* | ? | / | /
SMILES | HEK cytotox | 3T3 cytotox | hNpr1 antagonist | Luciferase inh
CC(C)c1nc2c(c(-c3ccc(O)cc3)n1)CCN(C(=O)C1CC1)CC2 | i | -4.7% | / | /
O=C(c1ccccn1)N1CCOc2c(O)cc(-c3cccc(Cl)c3)cc2C1 | 44.7µM* | -26.3% | -24.3% | i
COc1ccc(C(=O)N2CCC3(C2)C(=O)N(CCc2ccccc2)c2ccccc23)cc1 (stereo not given) | 39.8µM*! | ? | ? | i
COc1ccc(CN2CCC(O)(c3csc(CN4CCN(C)CC4)n3)CC2)cc1 | 100µM* | 89.1µM* | 1.3%[70.6 µM] | i
Cc1ccc([S+](=O)([O-])N2CCCC(C(=O)N3CCC4(CC3)CC(=O)Nc3ccccc3O4)C2)cc1 (stereo not given) | 35.5µM* | ? | / | /
O=C1CC2(CCN(C(=O)C3CCN(C(=O)Cc4cccc(Cl)c4)CC3)CC2)Oc2ccccc2N1 | 39.8µM* | ? | / | /
Cc1ccccc1-c1cccc(C(=O)N(C)Cc2ncc[nH]2)c1 | -20.3% | -21.8% | -17.0% | i
COc1ccccc1Nc1ncc2c(n1)CN(C(=O)c1cc3ccccc3n1C)CCN2 | 70.8µM* | ? | -17.3%[70.6 µM] | i
CC(C)(C)C(Cn1ccnc1)NC(=O)c1cc(COc2ccc3c(c2)CCCC3)on1 (stereo not given) | 25.1µM* | 20µM* | -14.5% | ?
CCN(CC)C(=O)C[C@@H]1CCNC[C@@H]1Cc1cc(-c2ccc(C(C)(C)C)cc2)on1 | 39.8µM* | 39.8µM* | 6.9%[70.6 µM] | i
COc1cccc(-c2cccc(C(=O)N3CCC4(CCCN(C)C4=O)C3)c2)c1 (stereo not given) | ? | -21.1% | 7.0% | i
COc1ccccc1C(=O)NCc1c[nH]c2ncccc12 | -3.8%[172 µM] | -31.8%[138 µM] | 3.9%[70.6 µM] | i
COc1ccccc1Nc1ncc2c(n1)CN(C(=O)c1cccc(C#N)c1)CCN2 | 79.4µM* | -24.1%[138 µM] | ? | i
Cc1cnc(CC2CCCN(Cc3ccc(C#N)cc3)C2)n1C(C)C (stereo not given) | ? | -24.1% | 0.9% | i
Cc1nn2c(c1-c1cccc3cn[nH]c13)N(C(=O)COc1ccccc1C(N)=O)CCC2 | i | 25.1µM* | -20.3%[70.6 µM] | i
Cc1noc(C)c1-c1cc(-c2cccc(F)c2)cn2cncc12 | ? | 44.7µM* | -21.1%[70.6 µM] | i
COc1ccccc1-c1cccc(CN2CCC(NC(=O)Nc3ccc(C)c(F)c3)CC2)c1 | 10µM* | 20µM* | / | /
CC(C)(C)c1ccc(-c2cc(C[C@H]3CNCC[C@H]3CC(=O)Nc3ccccc3)no2)cc1 | ? | ? | -10.5%[70.6 µM] | i
COc1ccc(-n2nc(C3CCN([S+](=O)([O-])c4ccc(C)cc4)CC3)[nH]c2=O)cc1 | i | 1.0% | 14.1% | i
O=C(CCc1cccnc1)N1CC(COc2ccccc2)C2(C1)CN(c1ccccc1)C2 (stereo not given) | 89.1µM* | ? | -0.8%[70.6 µM] | i
O=C(c1ccc(C(F)(F)F)cc1)N1CCn2c(nnc2-c2ccccc2)C1 | -18.2% | -26.6% | 5.8% | i
